{"source": "PubChem BioAssay (NCATS)", "note": "Results filed as inconclusive are left out. A number with no mark means an inactive call. Activity calls are given as the source filed them. Calls follow the shape of the dose curve; as a rule, active = well fitted curve in the direction sought with a large enough effect; inconclusive = small, poorly fitted or top-dose-only effect, or another doubt; inactive = no such curve, though single readings can be large; an effect the other way counts as inactive or inconclusive."}
{"test": "NS1 protein of Zika virus - qHTS assay to identify small molecule inhibitors in human HEK 293 cells (AID 1347053);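 also: plate controls were infected untreated cells for no effect and uninfected cells for full effect; nearly all actives have a fitted effect of over 55% in size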", "settings": "HEK293 ZIKV MR766 infection, NS1 TR-FRET, 24 h; series mostly up to 46.1 µM; activity change, negative = inhibition: at the top concentration", "in_short": "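HEK 293 cells pretreated with compound for 1 h, then infected with ZIKV MR766 (MOI 0.5) for 24 h at 37 C. NS1 detected by TR-FRET with two anti-NS1 antibodies; normalized to uninfected (0%) and infected (100%) wells.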", "units": {"activity change, negative = inhibition": "%"}}
{"smiles": "Cc1ccc(-n2[nH]c(C)c(N=Nc3cccc(-c4cccc(C(=O)O)c4)c3O)c2=O)cc1C", "activity change, negative = inhibition": 17.3}
{"smiles": "Cn1cc(-c2ccc3ncc(Cc4ccc5ncccc5c4)n3n2)cn1", "activity change, negative = inhibition": -13.3}
{"smiles": "CC(=O)SCC(Cc1ccccc1)C(=O)NCC(=O)OCc1ccccc1", "note": "(stereo not drawn)", "activity change, negative = inhibition": -5.26}
{"smiles": "C=C(C)[C@@H]1CC[C@]2(C)CC[C@]3(C)[C@H](CC[C@@H]4[C@@]5(C)CC[C@H](O)C(C)(C)[C@H]5CC[C@]43C)[C@@H]12", "activity change, negative = inhibition": -2.47}
{"smiles": "CC(C=CC=C(C)C=CC1=C(C)CCCC1(C)C)=CC=CC=C(C)C=CC=C(C)C=CC1=C(C)CCCC1(C)C", "activity change, negative = inhibition": 1.51}
{"test": "qHTS of pediatric cancer cell lines to identify multiple opportunities for drug repurposing: Primary screen for TC32 cells (AID 1347089); also: nearly all actives have a fitted effect of over 60% in size; also: potency is read from the fitted curve at half-maximal effect; as to activity change, negative = cytotoxic: % is scaled to controls: 0 for no effect and ±100 for the full control effect", "settings": "TC32 Ewing sarcoma viability, CellTiter-Glo luminescence, 48 h; series mostly up to 45.8 µM; activity change, negative = cytotoxic: at the top concentration", "in_short": "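In the primary qHTS, MIPE compounds were tested at 11 concentrations (0.78 nM to 46 µM) and NPC compounds at 8 (0.59 nM to 46 µM) on TC32 cells for 48 h. CellTiter-Glo luminescence gave viability.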"}
{"smiles": "CON=C(C(=O)N[C@@H]1C(=O)N2C(C(=O)O)=C(CSC(=O)c3ccco3)CS[C@H]12)c1csc(N)n1", "activity change, negative = cytotoxic": "6.91%"}
{"smiles": "CCn1c(=O)c2c(nc(C=Cc3ccc(OC)c(OC)c3)n2C)n(CC)c1=O", "activity change, negative = cytotoxic": "7.79%"}
{"smiles": "CC[C@H]1OC(=O)[C@H](C)[C@@H](O[C@H]2C[C@@](C)(OC)[C@@H](O)[C@H](C)O2)[C@H](C)[C@@H](O[C@@H]2O[C@@H](C)C[C@H](N(C)C)[C@@H]2O)[C@](C)(O)C[C@@H](C)C(=O)[C@H](C)[C@@H](O)[C@]1(C)O", "activity change, negative = cytotoxic": "4.96%"}
{"smiles": "O=C(Nc1ccc(Oc2ccnc3[nH]ccc23)c(F)c1)c1cccn(-c2ccc(F)cc2)c1=O", "activity change, negative = cytotoxic": "11.8%"}
{"smiles": "O=C(O)C[C@H](O)C[C@H](O)C=Cc1c(C2CC2)nc2ccccc2c1-c1ccc(F)cc1", "Potency": "11700 nM (active)"}
{"smiles": "COC[C@H](NC(=O)c1cnc(C)s1)C(=O)N[C@@H](COC)C(=O)N[C@@H](Cc1ccccc1)C(=O)[C@@]1(C)CO1", "Potency": "587 nM (active)"}
{"smiles": "Cc1ccc([N+](=O)[O-])cc1S(=O)(=O)N(C)N=Cc1cnc2ccc(Br)cn12", "Potency": "82.9 nM (active)"}
{"smiles": "COc1cc(C=CC(=O)CC(=O)C=Cc2ccc(O)c(OC)c2)ccc1O", "Potency": "33900 nM (active)"}
{"smiles": "OC[C@@H](O)[C@@H](O)[C@H](O)[C@@H](O)CO", "activity change, negative = cytotoxic": "9.8%"}
{"smiles": "CC(C)N1[N]C(=C2C=c3cc(O)ccc3=N2)c2c(N)ncnc21", "Potency": "2940 nM (active)"}
{"smiles": "O=C(O)[C@H](CC(=O)N1C[C@@H]2CCCC[C@H]2C1)Cc1ccccc1", "activity change, negative = cytotoxic": "8.88%"}
{"smiles": "COC(=O)[C@H](CCCN=C(N)N)NS(=O)(=O)c1ccc(C)cc1", "activity change, negative = cytotoxic": "12.6%"}
{"smiles": "CC(C)(O)[C@H]1CC[C@@](C)([C@H]2[C@@H](O)C[C@@]3(C)[C@@H]4C[C@H](O[C@@H]5O[C@H](CO)[C@@H](O)[C@H](O)[C@@H]5O)[C@H]5C(C)(C)[C@@H](O[C@@H]6OC[C@@H](O)[C@H](O)[C@@H]6O)CC[C@@]56C[C@@]46CC[C@]23C)O1", "activity change, negative = cytotoxic": "5.1%"}
{"smiles": "C#C[C@]1(O)CC[C@@H]2[C@@H]3CCC4=CC(=O)CC[C@@H]4[C@H]3CC[C@@]21CC", "activity change, negative = cytotoxic": "-13.6%"}
{"smiles": "C[C@@H](Cc1cc2c(c(C(N)=O)c1)N(CCCO)CC2)NCCOc1ccccc1OCC(F)(F)F", "activity change, negative = cytotoxic": "3.25%"}
{"smiles": "C=C(C)[C@@H]1CC[C@]2(C(=O)O)CC[C@]3(C)[C@H](CC[C@@H]4[C@@]5(C)CC[C@H](O)C(C)(C)[C@@H]5CC[C@]43C)[C@@H]12", "activity change, negative = cytotoxic": "1.31%"}
{"smiles": "O=C(O)C(=O)Nc1cccc(C2=NN=N[N]2)c1", "activity change, negative = cytotoxic": "-0.185%"}
{"smiles": "C#CCC(Cc1cnc2nc(N)nc(N)c2n1)c1ccc(C(=O)N[C@@H](CCC(=O)O)C(=O)O)cc1", "note": "(stereo partly drawn)", "Potency": "37 nM (active)"}
{"smiles": "O=c1ccn([C@@H]2O[C@H](CO)[C@H](O)[C@@H]2F)c(=O)[nH]1", "activity change, negative = cytotoxic": "5.2%"}
{"smiles": "CC(C(C)N1CC(=O)NC(=O)C1)N1CC(=O)NC(=O)C1", "note": "(stereo not drawn)", "activity change, negative = cytotoxic": "4.59%"}
{"smiles": "O=C1c2c(O)cccc2[C@@H]([C@@H]2O[C@H](CO)[C@@H](O)[C@H](O)[C@H]2O)c2cc(CO)cc(O)c21", "activity change, negative = cytotoxic": "3.69%"}
{"smiles": "CCCCCCCCCCCCc1ccc(S(=O)(=O)Nc2nncs2)cc1", "activity change, negative = cytotoxic": "-4.2%"}
{"smiles": "OCc1ccccc1O[C@@H]1O[C@H](CO)[C@H](O)[C@H](O)[C@H]1O", "activity change, negative = cytotoxic": "4.14%"}
{"smiles": "C=C1CCC2[C@](C)(CO)C(O)CC[C@]2(C)C1CC=C1C(=O)OCC1O", "note": "(stereo partly drawn)", "activity change, negative = cytotoxic": "7.2% [at 92.2 µM]"}
{"smiles": "C[C@H](CCC(=O)O)[C@H]1CC[C@H]2[C@@H]3[C@H](O)C[C@@H]4C[C@H](O)CC[C@]4(C)[C@@H]3CC[C@]12C", "activity change, negative = cytotoxic": "5.29%"}
{"smiles": "O=C(O)CCCCC(CCSCc1ccccc1)SCc1ccccc1", "note": "(stereo not drawn)", "activity change, negative = cytotoxic": "6.16%"}
{"smiles": "C[C@@]12C[C@@]3(O)O[C@@H](O1)[C@]1(COC(=O)c4ccccc4)[C@@H]3C[C@@]12O[C@@H]1O[C@H](CO)[C@@H](O)[C@H](O)[C@@H]1O", "activity change, negative = cytotoxic": "2.19%"}
{"smiles": "CON=C(C(=O)N[C@@H]1C(=O)N2C(C(=O)O)=C(Cn3ccc(=N)n3CCO)CS[C@H]12)c1csc(N)n1", "activity change, negative = cytotoxic": "7.76%"}
